Test results as given in the supplement of paper PMC8975748.
± gives the standard deviation of the averaged measurements.

Experiments:
[1] = test system: Saccharomyces cerevisiae BY4741 SeMeCo community; test: mean cell size (pixel area) (pixels); higher = larger cells; details: 10 µM; 24 h; SM minimal medium
Summary of the method: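 Mean cell pixel area per well was measured in a four-plasmid fluorescent community of Saccharomyces cerevisiae BY4741, where every plasmid complements one auxotrophy and carries a fluorescent marker. Cells from an overnight preculture at OD600 = 1.0 were diluted to OD600 = 0.3 and dispensed at 70 µl into 384-well plates acoustically predosed with drug to a final 10 µM in SM medium. Incubation lasted 24 h, followed by paraformaldehyde fixation, automated confocal imaging and analysis in Harmony. Reported figures are averaged over 3 replicates. Same SeMeCo high-content imaging drug screen: Selleck FDA-approved drugs at 10 µM, 24 h in SM medium, 384-well plates, 3 replicates.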

[2] = test system: Saccharomyces cerevisiae BY4741 SeMeCo community; test: z-score of prototroph abundance vs DMSO median; higher = larger share of this subpopulation than in DMSO controls; details: 10 µM; 24 h; SM minimal medium; subpopulation (auxotrophy): Prototroph
Summary of the method: (§1)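 Automated confocal microscopy of paraformaldehyde-fixed cells was used to follow a Saccharomyces cerevisiae BY4741 community carrying four plasmids, each restoring one auxotrophy and encoding a distinct fluorescent protein. The community was pre-grown overnight to OD600 1.0, diluted to 0.3, and added at 70 µl to 384-well plates acoustically predosed with library drugs (10 µM final) for 24 h of growth in minimal SM medium. Single-auxotroph fluorescent strains set thresholds and autofluorescence correction, and each subpopulation's abundance was scored as a z-score against the vehicle-well median.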

[3] = test system: Saccharomyces cerevisiae BY4741 SeMeCo community; test: z-score of subpopulation abundance vs DMSO median, subpopulation auxotrophic for M; higher = larger share of this subpopulation than in DMSO controls; details: 10 µM; 24 h; SM minimal medium; subpopulation (auxotrophy): M
Summary of the method: as §1

[4] = test system: Saccharomyces cerevisiae BY4741 SeMeCo community; test: z-score of subpopulation abundance vs DMSO median, subpopulation auxotrophic for L; higher = larger share of this subpopulation than in DMSO controls; details: 10 µM; 24 h; SM minimal medium; subpopulation (auxotrophy): L
Summary of the method: as §1

[5] = test system: Saccharomyces cerevisiae BY4741 SeMeCo community; test: z-score of subpopulation abundance vs DMSO median, subpopulation auxotrophic for U; higher = larger share of this subpopulation than in DMSO controls; details: 10 µM; 24 h; SM minimal medium; subpopulation (auxotrophy): U
Summary of the method: as §1

[6] = test system: Saccharomyces cerevisiae BY4741 SeMeCo community; test: z-score of subpopulation abundance vs DMSO median, subpopulation auxotrophic for H; higher = larger share of this subpopulation than in DMSO controls; details: 10 µM; 24 h; SM minimal medium; subpopulation (auxotrophy): H
Summary of the method: as §1

[7] = test system: Saccharomyces cerevisiae BY4741 SeMeCo community; test: z-score of subpopulation abundance vs DMSO median, subpopulation auxotrophic for LU; higher = larger share of this subpopulation than in DMSO controls; details: 10 µM; 24 h; SM minimal medium; subpopulation (auxotrophy): LU
Summary of the method: as §1

[8] = test system: Saccharomyces cerevisiae BY4741 SeMeCo community; test: z-score of subpopulation abundance vs DMSO median, subpopulation auxotrophic for LM; higher = larger share of this subpopulation than in DMSO controls; details: 10 µM; 24 h; SM minimal medium; subpopulation (auxotrophy): LM
Summary of the method: as §1

[9] = test system: Saccharomyces cerevisiae BY4741 SeMeCo community; test: z-score of subpopulation abundance vs DMSO median, subpopulation auxotrophic for HM; higher = larger share of this subpopulation than in DMSO controls; details: 10 µM; 24 h; SM minimal medium; subpopulation (auxotrophy): HM
Summary of the method: as §1

[10] = test system: Saccharomyces cerevisiae BY4741 SeMeCo community; test: z-score of subpopulation abundance vs DMSO median, subpopulation auxotrophic for HU; higher = larger share of this subpopulation than in DMSO controls; details: 10 µM; 24 h; SM minimal medium; subpopulation (auxotrophy): HU
Summary of the method: as §1

[11] = test system: Saccharomyces cerevisiae BY4741 SeMeCo community; test: z-score of subpopulation abundance vs DMSO median, subpopulation auxotrophic for UM; higher = larger share of this subpopulation than in DMSO controls; details: 10 µM; 24 h; SM minimal medium; subpopulation (auxotrophy): UM
Summary of the method: as §1

[12] = test system: Saccharomyces cerevisiae BY4741 SeMeCo community; test: z-score of subpopulation abundance vs DMSO median, subpopulation auxotrophic for HL; higher = larger share of this subpopulation than in DMSO controls; details: 10 µM; 24 h; SM minimal medium; subpopulation (auxotrophy): HL
Summary of the method: as §1

[13] = test system: Saccharomyces cerevisiae BY4741 SeMeCo community; test: z-score of subpopulation abundance vs DMSO median, subpopulation auxotrophic for HLU; higher = larger share of this subpopulation than in DMSO controls; details: 10 µM; 24 h; SM minimal medium; subpopulation (auxotrophy): HLU
Summary of the method: as §1

[14] = test system: Saccharomyces cerevisiae BY4741 SeMeCo community; test: z-score of subpopulation abundance vs DMSO median, subpopulation auxotrophic for HLM; higher = larger share of this subpopulation than in DMSO controls; details: 10 µM; 24 h; SM minimal medium; subpopulation (auxotrophy): HLM
Summary of the method: as §1

[15] = test system: Saccharomyces cerevisiae BY4741 SeMeCo community; test: z-score of subpopulation abundance vs DMSO median, subpopulation auxotrophic for HUM; higher = larger share of this subpopulation than in DMSO controls; details: 10 µM; 24 h; SM minimal medium; subpopulation (auxotrophy): HUM
Summary of the method: as §1

[16] = test system: Saccharomyces cerevisiae BY4741 SeMeCo community; test: z-score of subpopulation abundance vs DMSO median, subpopulation auxotrophic for LUM; higher = larger share of this subpopulation than in DMSO controls; details: 10 µM; 24 h; SM minimal medium; subpopulation (auxotrophy): LUM
Summary of the method: as §1

[17] = test system: Saccharomyces cerevisiae BY4741 SeMeCo community; test: z-score of subpopulation abundance vs DMSO median, subpopulation auxotrophic for HLUM; higher = larger share of this subpopulation than in DMSO controls; details: 10 µM; 24 h; SM minimal medium; subpopulation (auxotrophy): HLUM
Summary of the method: as §1

| SMILES | mean cell size [1] | z-score of prototroph abundance [2] | z-score of subpopulation abundance [3] | z-score of subpopulation abundance [4] | z-score of subpopulation abundance [5] | z-score of subpopulation abundance [6] | z-score of subpopulation abundance [7] | z-score of subpopulation abundance [8] | z-score of subpopulation abundance [9] | z-score of subpopulation abundance [10] | z-score of subpopulation abundance [11] | z-score of subpopulation abundance [12] | z-score of subpopulation abundance [13] | z-score of subpopulation abundance [14] | z-score of subpopulation abundance [15] | z-score of subpopulation abundance [16] | z-score of subpopulation abundance [17] |
| --- | --- | --- | --- | --- | --- | --- | --- | --- | --- | --- | --- | --- | --- | --- | --- | --- | --- |
| Cc1c[nH]c(=O)[nH]c1=O [Thymine] | 12.4 ± 0.22 | -0.52 | 0.85 | 0.24 | 0.76 | -0.36 | 0.49 | -0.22 | 0.33 | 0.14 | 0.58 | -0.04 | 0.71 | 0.64 | 0.09 | 0.24 | 0.51 |
| CS(=O)(=O)c1ccc([C@@H](O)[C@@H](CO)NC(=O)C(Cl)Cl)cc1 [Thiamphenicol] | 12.41 ± 0.061 | 0.25 | -0.68 | 0.13 | 0.59 | -0.3 | 0.67 | -0.48 | -0.5 | 0.15 | 0.81 | -0.52 | -0.36 | -0.85 | -0.08 | -0.6 | -0.23 |
| CS(=O)(=O)c1ccc(C2=C(c3ccccc3)C(=O)OC2)cc1 [Rofecoxib] | 12.3 ± 0.16 | -0.48 | 0.64 | 1.07 | -0.52 | 0.29 | 0.3 | 1.55 | 1.11 | 0.01 | 0.95 | 0.69 | 1.31 | 1.01 | 0.77 | 1.28 | 0.43 |
| O=C(NCCN1CCOCC1)c1ccc(Cl)cc1 | 12.4 ± 0.22 | 0.89 | 0.03 | 1.75 | -0.52 | -0.65 | 0.18 | 1.06 | -0.79 | -1.32 | -1.28 | -0.31 | 0.17 | -0.28 | -1.26 | 0.42 | 0.73 |
| CN(CCOc1ccc(NS(C)(=O)=O)cc1)CCc1ccc(NS(C)(=O)=O)cc1 [Dofetilide] | 12.4 ± 0.18 | 0.39 | -0.18 | -0.53 | 0.48 | -0.68 | 0.5 | 0.47 | -0.88 | 0.18 |  | -0.22 | -0.23 | -0.86 | 0.21 | -0.27 | -0.1 |
| CC[C@H](C)[C@H](N)C1=N[C@H](C(=O)N[C@@H](CC(C)C)C(=O)N[C@H](CCC(=O)O)C(=O)N[C@H](C(=O)N[C@H]2CCCCNC(=O)[C@H](CC(N)=O)NC(=O)[C@@H](CC(=O)O)NC(=O)[C@H](Cc3cnc[nH]3)NC(=O)[C@@H](Cc3ccccc3)NC(=O)[C@H]([C@@H](C)CC)NC(=O)[C@@H](CCCN)NC2=O)[C@@H](C)CC)CS1 [Bacitracin] | 12 ± 0.24 | -2.14 | -0.01 | 1.05 | 0.29 | 3.13 | 0.64 | 1.28 | 1.2 | 2.07 | 0.03 | 3.67 | 3.61 | 1.35 | 1.59 | 0.84 | 1.51 |
| CC[C@H]1OC(=O)[C@H](C)[C@@H](O[C@H]2C[C@@](C)(OC)[C@@H](O)[C@H](C)O2)[C@H](C)[C@@H](O[C@@H]2O[C@H](C)C[C@H](N(C)C)[C@H]2O)[C@](C)(O)C[C@@H](C)CN(C)[C@H](C)[C@@H](O)[C@]1(C)O [Azithromycin Dihydrate] | 12.5 ± 0.38 | -0.48 | 0.58 | 0.09 | -0.03 | 0.7 | -0.14 | -0.45 | 0.39 | -0.53 | 0.16 | 0.05 | -0.73 | 0.07 | 0.97 | -0.75 | -0.18 |
